According to ChEMBL document CHEMBL1157539, “Thousands of chemical starting points for antimalarial lead identification” (Nature, 2010):

tested on: HepG2; test: GSK_TCMDC: Percent inhibition of human HepG2 cell line. Test compounds present at 10uM.; assay type: functional

SMILES	Inhibition
O=C(NC1CCN(c2ncc(C(F)(F)F)cc2Cl)CC1)c1cccs1	15%
O=C(NC1CCC(N2CCC(Cc3ccc(F)cc3)CC2)CC1)c1cc2ccccc2[nH]1 (configuration not stated)	60%
Cl.OC(c1ccccc1)C1CN(CCC2CC3CCC2C3)CCC1(O)c1ccccc1 (configuration not stated)	0%
COc1ccc2ncc(Cl)c(CCN3CC[C@@H](CNCc4cc5c(cn4)OCS5)C3)c2n1.Cl	22%
Cl.N=C(N)c1ccc(-c2cc3ccc(C(=N)N)cc3[nH]2)cc1	18%
Cc1cccc(Nc2nccc(Nc3cccc(C(=O)NCCN4CCOCC4)c3)n2)c1	10%
CC(=O)Nc1cc(C(=O)Nc2cccc(-c3cccc(-c4nc5cccc(C)c5[nH]4)c3)c2)ccc1C	25%
CC[C@H](NC(=O)c1c(CN2CCC(N3CCCCC3)CC2)c(-c2ccccc2)nc2cc(O)ccc12)c1ccccc1	15%
CCOC(=O)C(C(=O)OCC)c1nc(C)ns1	10%
CN(C)CCCOc1cc(NC(=O)Nc2ccc(-c3ccncc3)c3ccccc23)ccc1I.Cl	46%
O=C(/C=C/c1ccc(Cl)c(Cl)c1)NCCCCN1CCCN(C(=O)Nc2ccc(F)c(Cl)c2)CC1	69%
Br.CC(C)(C)c1ccc(Cn2c(=N)n(CC(=O)c3ccc(-c4ccccc4)cc3)c3ccccc32)cc1	63%
COc1ccc(C2CC(c3ccccc3O)=NN2C(=O)c2ccco2)cc1OC (configuration not stated)	11%
Oc1ccc(CCNc2nc(NCc3ccccc3-c3ccc(C(F)(F)F)cc3)nc(N3CCNCC3)n2)cc1	17%
Cc1cccc(CNc2nc(C)cc(N[C@@H](CC(C)C)C(=O)NCCOc3ccccc3)n2)c1.O=C(O)C(F)(F)F	15%
COc1ccc(NC(=O)C2c3ccccc3C(=O)N(C3CCCC3)C2c2cccs2)c(OC)c1 (configuration not stated)	3%
CC(C)Sc1nc(-c2ccccc2)nc2c1COC(C)(C)C2	2%
CCOc1ccc2c(=NN=Cc3ccccc3F)cc(C)[nH]c2c1	0%
COC(=O)c1cccc(NC(=O)NCCNc2ccnc(Nc3ccc(F)cc3)n2)c1	10%

SMILES	Inhibition
Cc1csc2nc(-c3ccccn3)nc(Nc3ccc4ncsc4c3)c12.Cl	0%
CCCCOc1ccc(CNCCCCCCNCc2ccc(OCCCC)c3ccccc23)c2ccccc12.CS(=O)(=O)O	100%
O=C(C=Cc1cccs1)Nc1ccc(-c2nc3ccccc3[nH]2)cc1	0%
CS(=O)(=O)CCNCc1cccc(-c2cc3c(Nc4ccc(OCc5cccc(F)c5)c(Cl)c4)ncnc3s2)c1.O=C(O)C(F)(F)F	5%
COc1cccc(C23NC(=Nc4nc5ccccc5[nH]4)NC2(c2cccc(OC)c2)NC(=Nc2nc4ccccc4[nH]2)N3)c1 (configuration not stated)	0%
CCN(CC)CCCNc1nccc(N2CCc3ncnc(Nc4ccc(OCc5cccc(F)c5)c(Cl)c4)c3C2)n1	100%
Nc1cccc(CNCc2ccc(-c3ccc(-c4nc5ccccc5[nH]4)s3)cc2)c1.O=C(O)C(F)(F)F	12%
CCc1c[nH]c2c(N3CCCS3(=O)=O)cc(C(=O)N[C@@H](Cc3ccccc3)[C@H](O)CNC(C)(C)c3cccc(C(F)(F)F)c3)cc12.O=CO	20%
CCCNc1ccc2nccc(CCN3CCC(NCc4ccc5c(n4)NC(=O)CS5)CC3)c2n1	24%
O=C(/C=C/c1ccc(Cl)c(Cl)c1)NCCCCCN1CCC(NC(=O)c2cc(Cl)ccc2F)CC1	48%
O=C(O)C(F)(F)F.c1cc(CN2CCCCC2)cc(-c2ccc(-c3nc4ccccc4[nH]3)cc2)c1	9%
Cc1c(CN2CCCCC2)cccc1OCCCNc1nc(NCCc2ccc(O)cc2)nc(N2CCNCC2)n1.O=C(O)C(F)(F)F	26%
Br.N=C1N=C(N)NC2(CCCCC2)N1OCC1CCCCC1	70%
CC(=O)NCCNc1cc(N2CCc3ncnc(Nc4ccc(OCc5c(F)cccc5F)c(Cl)c4)c3C2)ncn1	55%
CC(=O)Nc1ncc(C(=O)Nc2cccc(-c3ccc(-c4nc5cccc(C)c5[nH]4)cc3)c2)s1	69%
COc1ccc(-c2ccc3c(-c4cccc(S(C)(=O)=O)c4)cnc(N)c3c2)cc1	41%
Cc1ccc(CNC(=O)[C@H](CCCN)Nc2nc(NCC3CCCCC3)ncc2C)cc1.O=C(O)C(F)(F)F	1%
CCc1cc(OC)c(C(=O)NC2CCN(C[C@H](O)c3ccnc4ccc(OC)cc34)CC2)cc1Br	6%
